This passage reports Potency results from PubChem BioAssay AID493185 (National Center for Advancing Translational Sciences (NCATS), 2011).

The structures appear in SMILES notation. The source made the active and inactive calls. Where a call stands in place of a potency, no number is given. The call rests on the fitted dose curve; in most records, active means well fitted activation curve with a large enough effect; inconclusive means small, poorly fitted or top-dose-only effect; inactive means no such curve, though single readings can be large or run the other way.
Potency means the concentration at half of the fitted maximal effect.

The experiment is described as follows: Counterscreen for Identifying a Potential Treatment of Ataxia-Telangiectasia: Hit Validation. The settings on record: cell-free AlphaLISA/AlphaScreen artifact counterscreen, PBS only, no cells; series mostly up to 76.9 µM. The method, boiled down: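 Without cells, compounds at up to 76.7 uM final were combined with premixed anti-pKAP1/anti-KAP1 AlphaLISA bead reagents, protease inhibitors and lysis buffer; signal read after 6 hr at 25C to flag assay-platform artifacts.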
For the compound `Cc1cc2nc3ccc(=[N+](C)C)cc-3sc2cc1N`, the Potency is 26 µM (active).

As for `COc1ccc(C(=O)/C=C/C(=O)N(CC(=O)NC2CCCCC2)Cc2ccccc2)c(O)c1`, the Potency entry was “inactive”.

As for `COc1ccc(-c2csc(-c3ccc(O)cc3)n2)cc1`, the Potency result was “inactive”.

Take `C/C=C\C=C/C(=O)Nc1cccc(C2=NOC3(C2)C[C@@H](C(N)=O)N(C(=O)COc2ccc(Cl)cc2)C3)c1` (stereo not given in full): the Potency entry is “inactive”.

Regarding `Cc1nnc(SCC(=O)NC(=O)Nc2ccc3c(c2)OCCO3)n1N`, the Potency entry is “inactive”.

In the case of `O=C(COc1ccccc1Cl)NCCCNC(=O)c1cnccn1`, the Potency entry is “inactive”.

As to `O=c1c2cc(Br)ccc2nc(-c2ccccc2)n1O`, the Potency result is “inactive”.

For `Cc1ccc2c(c1)C(c1ccccc1)N(C(=O)CC(C)C)CC(=O)N2` (stereo not given), the Potency entry is “inactive”.

Turning to `O=C1NC(NS(=O)(=O)c2ccc(Cl)cc2)(C(F)(F)F)C(=O)N1CCc1ccccc1` (stereo not given), the Potency result was “inactive”.

As to `CCOC(=O)N1CCN(c2nc(N(c3ccccc3)c3ccccc3)nc(-n3ccnc3)n2)CC1`, the Potency entry was “inactive”.

With `COc1ccc(-c2nc3n(c2C)Cc2ccccc2-3)cc1`, the Potency is 32.8 µM (active).

Turning to `NC(=O)c1cc2ccccc2o/c1=N/NC(=O)c1cccc(F)c1`, the Potency entry is “inactive”.

As for `CCN1CCN(CC(=O)Nc2ccc(C(C)=O)cc2)CC1`, the Potency result is “inactive”.

On to `O=C(C[n+]1cccc2ccccc21)c1ccc(NC(=O)c2ccccc2)cc1`, for which the Potency entry was “inactive”.

Take `Cn1c(=O)oc2cc(S(=O)(=O)N3CCc4ccccc43)ccc21`: the Potency result was “inactive”.

Take `CC(C)C1CC(CCN)(c2ccccc2)CCO1` (stereo not given): the Potency entry was “inactive”.

Take `CCOC(=O)C1=C(C)N(c2ccc(OC)cc2)C(=O)/C1=C\c1ccc(O)c(OCC)c1`: the Potency entry was “inactive”.

For `Cc1ccc(NC(=O)Nc2cccnc2)cc1NC(=O)Nc1cccnc1`, the Potency entry is “inactive”.

Turning to `Cc1[nH]c2c(C)cccc2c1CN1CCC(CO)(Cc2ccccc2)CC1`, the Potency entry is “inactive”.

As to `CCN(CC)S(=O)(=O)c1ccc(Cl)c(NC(=O)CCCCl)c1`, the Potency result was “inactive”.

As for `COc1ccc(Cl)cc1NC(=O)C[n+]1cccc(C)c1`, the Potency entry was “inactive”.

Take `O=C(Nc1cc(S(=O)(=O)N2CCOCC2)ccc1Cl)c1cc(=O)c2ccccc2o1`: the Potency entry was “inactive”.

As to `S=c1[nH]nc(COc2ccccc2)n1/N=C/c1ccccc1Cl`, the Potency entry is “inactive”.

As to `CCOc1cccc(/C=C/c2ccc3cccc(O)c3n2)c1OC`, the Potency result was “inactive”.

Turning to `Cc1cccc(NC(=O)/C(C#N)=C/c2ccc(F)cc2)n1`, the Potency result was “inactive”.

`COc1ccccc1C1CCN(C(=O)c2ccc(Cl)cc2)CC1`: the Potency entry was “inactive”.

For the compound `COc1ccccc1N1CN(CCc2ccccc2)CNC1=S`, the Potency entry was “inactive”.

`O=C(CCCn1nnnc1CN1CCOCC1)N1CCC(c2ccc(F)cc2)C1` (stereo not given): the Potency result was “inactive”.

On to `CCOC(=O)c1ccccc1NC(=O)c1ccc2nc[nH]c2c1`, for which the Potency entry is “inactive”.

With `N#Cc1c2c(c(-n3cnc4ccccc43)n3c1nc1ccccc13)CCC2`, the Potency result is “inactive”.

With `OC1(CC#CCN2CCCCC2)c2ccccc2-c2ccccc21`, the Potency entry is “inactive”.

Take `S=c1[nH]nc(Cn2c(-c3ccccn3)nc3ccccc32)n1-c1ccc2c(c1)OCCO2`: the Potency result is “inactive”.

Take `O=C(c1cccc(F)c1)N1CCCC(C(=O)N2CCCCCC2)C1` (stereo not given): the Potency result was “inactive”.

In the case of `Cc1nn(-c2ccccc2)c2nc(C(Cl)(Cl)Cl)[nH]c(=O)c12`, the Potency entry was “inactive”.

Regarding `NC(=O)C1CCN(Cc2nc3cc(C(F)(F)F)ccc3c(=O)[nH]2)CC1`, the Potency entry is “inactive”.

Turning to `O=C(N/N=C/c1ccncc1)c1ccc(COc2cccc3cccnc23)cc1`, the Potency result is “inactive”.

As for `CC1=C/C(=C\C=C(C#N)C#N)N(C)c2ccccc21`, the Potency result was “inactive”.

Turning to `COc1ccc(C2/C=C\CN(S(=O)(=O)c3ccc4ccccc4c3)CC(=O)N2Cc2ccc(F)cc2)cc1` (stereo not given), the Potency result was “inactive”.

With `C/C(CCC1CC(C)OC1=O)=N\NC(N)=S` (stereo not given), the Potency entry is “inactive”.

Take `CC(=O)/C(N=Nc1nc2c([nH]1)c(=O)n(C)c(=O)n2C)=C(\C)O`: the Potency result is “inactive”.
